SENP8 block-1 = inhibitors of human SENP8 protease; actives 0.64% (n = 360,000); Q96LD8; AID 602440; recombinant SENP8, Nedd8 substrate fluorescence; inhibition, % at 20 µM; in the data active means inhibition mostly above about 40%, no sharp cut-off; inactive means mostly below about 27%
Target sequence (Q96LD8 whole entry, looked up): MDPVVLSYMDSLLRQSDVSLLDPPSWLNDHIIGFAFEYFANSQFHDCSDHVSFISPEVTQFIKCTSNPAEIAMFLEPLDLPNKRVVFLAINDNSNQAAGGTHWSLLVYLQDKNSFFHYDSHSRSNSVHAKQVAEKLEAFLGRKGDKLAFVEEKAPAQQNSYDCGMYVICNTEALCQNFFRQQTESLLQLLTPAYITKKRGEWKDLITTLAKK
SENP8 block-2 = inhibitors of human SENP8 protease; Q96LD8; purified SENP8, Z-RLRGG-aminoluciferin cleavage, luminescence; inhibition, % at 10 µM; actives 1.2% (n = 330,000); in the data active means inhibition above about 50%
SENP7 block = SENP7 protease inhibition | recombinant SENP7, Z-RLRGG-aminoluciferin luminescence, 40 min | inhibition, % at 5 µM | actives 1.5% (n = 330,000) | AID 434973;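 active means inhibition above about 50% at the single test dose, limit read from the data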;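 further: plate controls were DMSO with enzyme for no effect and no enzyme buffer wells for full effect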
AHR activator = human AHR activation. P35869. AHR-responsive luciferase reporter cells, luminescence. activation, % at 5 µM. actives 2.5% (n = 320,000). AID 2796; in the data active means activation above about 47%;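 further: 0% = vehicle wells and 100% = reference agonist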
EBI2 block = EBI2 (human) antagonism | EBI2 beta-arrestin recruitment, luminescence, 7a,25-OHC stimulated | inhibition, % at 5 µM | actives 0.81% (n = 360,000); in the data active means inhibition above about 38%;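 further: enzyme fragment complementation signal reports receptor beta-arrestin coupling in cells; 0% = agonist plus DMSO wells and 100% = wells without agonist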
Target sequence (P32249 whole entry, looked up, the tested form may be a part): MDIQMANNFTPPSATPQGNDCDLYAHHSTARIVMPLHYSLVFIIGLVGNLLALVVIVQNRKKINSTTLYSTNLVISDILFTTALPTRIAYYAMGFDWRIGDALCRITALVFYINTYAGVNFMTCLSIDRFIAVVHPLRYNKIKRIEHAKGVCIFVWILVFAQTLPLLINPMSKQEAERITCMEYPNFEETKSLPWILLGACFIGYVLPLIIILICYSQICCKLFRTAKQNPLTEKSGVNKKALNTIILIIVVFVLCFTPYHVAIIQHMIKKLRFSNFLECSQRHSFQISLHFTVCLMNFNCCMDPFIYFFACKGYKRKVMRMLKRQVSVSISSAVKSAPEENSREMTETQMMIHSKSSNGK
SENP6 inh = blocks the human protease SENP6; Q9GZR1; Recombinant SENP6 catalytic domain, aminoluciferin luminescence; inhibition, % at 10 µM; actives 1.8% (n = 330,000);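 active means inhibition above about 50% at the single tested dose, limit read from the data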;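 further: plate controls were DMSO wells with enzyme for no effect and DMSO wells lacking enzyme for full effect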
EBI2 conf = confirmation of human EBI2 receptor antagonists | EBI2 beta-arrestin luminescence, 7a,25-OHC antagonism | actives 29% (n = 2,400) | AID 651997 | inhibition, % at 5 µM | shares compounds with EBI2 block;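 active means inhibition of at least 50%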
EBI2 ag = activates EBI2, counter-screen for EBI2 antagonists; shares compounds with EBI2 block; EBI2-expressing cells, agonist mode, luminescence, 60 min; 0% vehicle, 100% 7α,25-dihydroxycholesterol control; activation, % at 5 µM; 2,400 tested, under 10 active;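 active means activation of at least 50%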
bGal cs = beta-galactosidase inhibition counter-screen; actives 1% (n = 2,400); purified beta-galactosidase, luminescent Galacton Star, 15 min; shares compounds with EBI2 block; inhibition, % at 5 µM; AID 652176;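 active means replicate-average signal at least 3 plate SD below neutral wells, shown as high inhibition, flagging enzyme-inhibiting false positives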;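 further: 0% = DMSO wells with enzyme and 100% = wells lacking enzyme; higher means stronger loss of beta-gal luminescence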
* = called active by the depositor; x = not tested or not shown. The list is not random: actives were taken first. Their share in the collection is about 5%.

SMILES | SENP8 block-1 | SENP8 block-2 | SENP7 block | AHR activator | EBI2 block | SENP6 inh | EBI2 conf | EBI2 ag | bGal cs
O=C(NCc1ccc(Cl)cc1)C1CCCN(C(=O)c2ccc(Cl)cc2)C1 (stereo unspecified) | 6 | -12 | -1 | 2 | 66* | -5 | 34 | -2 | -11
COc1ccccc1N1CCN(C(=O)c2cc(-c3ccc(C)cc3)on2)CC1 | 3 | -9 | -2 | 0 | 64* | -5 | 44 | 0 | 1
Cc1[nH]c2ccc(C(=O)N3CCN(c4ccccc4Cl)CC3)cc2c1C | -7 | 3 | 2 | 2 | 78* | -5 | 56* | 1 | 3
Cc1cccc(S(=O)(=O)c2c(N)n(/N=C/c3ccco3)c3nc4ccccc4nc23)c1 | -285 | -2 | 3 | -3 | 59* | 3 | 68* | 0 | 4
CCOC(=O)N1CCN(C(=O)c2cc3ccccc3o2)CC1 | 5 | 0 | -5 | -5 | 64* | 5 | 21 | 0 | 4
CCOc1ccccc1-c1ccc2nccn2c1 | -65 | x | x | x | -1 | x | x | x | x
COc1cccc(N2CCN(C(=O)c3cc4cc(Cl)ccc4[nH]3)CC2)c1 | -23 | 1 | 1 | x | 51* | -14 | 41 | 1 | 6
COc1ccc(C(=O)N2CCCCCC2)cc1S(=O)(=O)N1CCOCC1 | 10 | 5 | 0 | -2 | -3 | -2 | x | x | x
CC(NC(=O)/C=C/c1ccc(Br)cc1)c1ccc(Cl)cc1 (stereo unspecified) | 14 | 5 | -5 | 15 | 54* | 8 | 31 | 0 | -8
NC(=O)NCCN1CCN(c2ncc(C(F)(F)F)cc2Cl)CC1 | 3 | -6 | 3 | -1 | 8 | 0 | x | x | x
COc1ccc(C(c2nnnn2C2CCCCC2)N2CCN(C/C=C/c3ccccc3)CC2)cc1 (stereo unspecified) | 24 | x | x | x | 60* | x | 44 | 0 | 5
COc1ccccc1NC(=S)N/N=C/c1ccc(O)cc1 | -38 | 7 | 13 | 19 | -8 | 13 | x | x | x
O=[N+]([O-])c1cc(-c2cnc3ccccc3n2)ccc1Oc1ccc(Br)cc1 | 11 | -7 | 3 | 9 | 46* | 3 | 42 | 0 | 3
CN1N=C(C(=O)N=c2sc3ccccc3n2C)CCC1=O | -38 | x | x | x | 5 | x | x | x | x
COc1cc2ccccc2cc1C(=O)NC1CCC(C)CC1 (stereo unspecified) | -150 | -9 | -7 | 0 | 65* | -19 | 48 | 0 | 4
COc1ccccc1N1CCN(C(=O)c2cc(-c3ccc(Cl)cc3)on2)CC1 | 6 | -5 | 1 | 4 | 58* | 4 | 41 | 0 | 4
COc1ccc2c(c1)O[C@@H](c1cccc(C(F)(F)F)c1)[C@H](O)C2=O | x | 5 | -4 | 27 | x | 0 | x | x | x
Cc1ccc(C(=O)N2CCC(C(=O)c3c(C)cc(C)cc3C)CC2)cc1 | 8 | 4 | 1 | 1 | 43* | 6 | 14 | 0 | -11
CCOc1ccc(NC(=S)Nc2ccc(F)cc2)cc1 | 18 | 5 | 5 | -2 | 59* | -12 | 41 | 0 | 8
Cn1cc(CNCCN2CCCCC2=O)c(-c2cccc(Cl)c2)n1 | 7 | -12 | -5 | 1 | 2 | 6 | x | x | x
O=C(CSc1ncnc2c1oc1ccccc12)c1cccs1 | -3 | 0 | 0 | 28 | 16 | 7 | x | x | x
O=C(/C=C/NNC(=O)c1ccccc1)c1ccc(Br)cc1 | 18 | -9 | -7 | 3 | 10 | 8 | x | x | x
CCOc1ccc(CCNC(=O)c2ccc(CS(=O)Cc3ccc(Cl)cc3)o2)cc1 (stereo unspecified) | 14 | 2 | 1 | 4 | 46* | 9 | 28 | 1 | 2
CC(=O)OC(C(=O)NCCN1CCOCC1)c1c(F)cccc1F (stereo unspecified) | 21 | 0 | -2 | 0 | -8 | -3 | x | x | x
NC(=O)c1cc([N+](=O)[O-])ccc1NCc1cccnc1 | 19 | 3 | -4 | 16 | -3 | 11 | x | x | x
SMILES | SENP8 block-1 | SENP8 block-2 | SENP7 block | AHR activator | EBI2 block | SENP6 inh | EBI2 conf | EBI2 ag | bGal cs
Cc1cccc(C(=O)NC(C)c2ccc(-n3ccnc3)cc2)c1C (stereo unspecified) | 10 | -1 | 4 | 44 | -5 | -1 | x | x | x
O=C(COc1ccc(Br)cc1)N1CCN(c2ncccn2)CC1 | -15 | -2 | -2 | 1 | 94* | 8 | 79* | 0 | 1
Nc1ccc(N=Nc2ccccc2)cc1[N+](=O)[O-] | 26 | x | x | x | 5 | x | x | x | x
N#Cc1c(/N=C\c2ccc(O)c([N+](=O)[O-])c2)sc2c1CCCC2 | 9 | -3 | 3 | 3 | -7 | -4 | x | x | x
COc1cc(/C=C(\C#N)C(=O)NC2CCCCC2C)ccc1OS(=O)(=O)c1ccc(C)cc1 (stereo unspecified) | 1 | 5 | 1 | 0 | 62* | 5 | 69* | 1 | -3
CC1CCN(C(=O)c2cc(S(=O)(=O)N3CCOCC3)ccc2N2CCCC2)CC1 | -13 | 1 | -8 | -1 | -12 | -8 | x | x | x
O=C(Nc1cccc(-c2csc(Nc3cccc(C(F)(F)F)c3)n2)c1)c1ccccc1 | -2 | -9 | -1 | 47 | 46* | 8 | 23 | -1 | -15
COc1ccccc1Oc1cn[nH]c1-c1ccc(OCC(=O)NN)cc1O | 18 | -3 | -1 | 44 | 0 | 12 | x | x | x
CCS(=O)(=O)N1Cc2ccccc2CC1C(=O)NCCc1c[nH]c2ccccc12 (stereo unspecified) | 4 | -8 | -3 | 16 | 44* | 0 | 18 | 1 | 2
C(/CCc1ccccc1)=N\Nc1nc2ccccc2[nH]1 | 9 | 27 | 34 | 45 | -14 | 36 | x | x | x
O=C(c1cccs1)N1CCN(c2ccc(Cl)cc2)CC1 | 8 | 7 | 0 | -6 | -3 | 2 | x | x | x
O=C(/C=C/c1ccco1)N1CCN(S(=O)(=O)c2ccccc2)CC1 | -8 | 0 | 2 | 1 | 9 | 2 | x | x | x
O=C(NC1CCCCCC1)c1ccc(=O)n(Cc2ccccc2)n1 | 0 | -5 | 12 | 0 | 46* | 1 | 35 | 0 | 7

Bioassay records (PubChem BioAssay)
